These results are taken from PubChem BioAssay (NCI).

Where “and” joins values, the source holds several entries; their conditions need not be identical. Equal entries are not always repeated. About 83,000 compounds went through this panel and 20% of them were active in at least one assay; those are over-represented in the sample as a whole.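 Values shown are percent growth following 48 h exposure of cells in 96-well plates to a single concentration of compound; below 10 was considered active.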 Calls of active or inactive are those of the source.

Some test systems named below: NCI-H23 lung; NCI-H226 lung; NCI-H322M lung; NCI-H460 lung; HOP-92 NSCLC; NCI-H522 lung; A549/ATCC NSCLC; 786-0 renal; COLO 205 colon.
Holding throughout (experiment): NCI-60 one-dose screen, 48 h (100 = growth as untreated, 0 = no growth, -100 = all killed)
Another experiment relates to HOP-62 NSCLC. As to conditions: 10 µM unless noted.

Turning to `CC1(C)OB(c2ccc(Cn3cc(F)c(=O)[nH]c3=O)cc2)OC1(C)C`, the growth in the experiment on NCI-H23 lung (10 µM) was 94.9% (inactive); in the experiment on NCI-H23 lung (50 µM), 68.3% (inactive); in the experiment with NCI-H226 lung (10 µM), 96.9% (inactive); in the experiment with NCI-H226 lung (50 µM), 64% (inactive); in the experiment on NCI-H322M lung (10 µM), 102% (inactive); in the experiment with NCI-H322M lung (50 µM) it was 86.4% (inactive). Moreover, the growth with NCI-H460 lung (10 µM) was 106% (inactive); in the experiment on NCI-H460 lung (50 µM) it was 34.2% (inactive); in the experiment with HOP-92 NSCLC (10 µM) it was 98.3% (inactive); in the experiment with HOP-92 NSCLC (50 µM), 33.2% (inactive); in the experiment on NCI-H522 lung (10 µM), 91% (inactive); in the experiment with NCI-H522 lung (50 µM), 10.3% (inactive). Besides, the growth was 98.9% (inactive) in the experiment with A549/ATCC NSCLC (10 µM); 75.8% (inactive) in the experiment with A549/ATCC NSCLC (50 µM); 105% (inactive) with 786-0 renal (10 µM); 81.4% (inactive) in the experiment on 786-0 renal (50 µM); 120% (inactive) with COLO 205 colon (10 µM); 36.4% (inactive) with COLO 205 colon (50 µM).

On to `c1ccc2c(CC3=NCCN3)cccc2c1`, for which the growth is 96.3% (inactive) and 98.5% (inactive) in the experiment on NCI-H23 lung (10 µM unless noted); 91.4% (inactive) and 100% (inactive) with NCI-H226 lung (10 µM unless noted); 98.1% (inactive) and 115% (inactive) in the experiment on NCI-H322M lung (10 µM unless noted); 112% (inactive) and 98.8% (inactive) in the experiment with HOP-62 NSCLC; 108% (inactive) and 105% (inactive) with NCI-H460 lung (10 µM unless noted); 82.3% (inactive) and 87.7% (inactive) in the experiment on HOP-92 NSCLC (10 µM unless noted). Besides, the growth in the experiment with NCI-H522 lung (10 µM unless noted) is 103% (inactive) and 90% (inactive); in the experiment with A549/ATCC NSCLC (10 µM unless noted) it was 97.6% (inactive) and 93.8% (inactive); with 786-0 renal (10 µM unless noted), 98.3% (inactive) and 99.9% (inactive); with COLO 205 colon (10 µM unless noted), 113% (inactive) and 112% (inactive).

Take `CCOC(=O)c1c(C)oc(C)c(C(=O)OCC)c1=O`: the growth with NCI-H23 lung (10 µM unless noted) is 91.8% (inactive) and 96% (inactive); in the experiment with NCI-H226 lung (10 µM unless noted), 95.9% (inactive) and 104% (inactive); in the experiment on NCI-H322M lung (10 µM unless noted), 99.7% (inactive) and 107% (inactive); in the experiment on HOP-62 NSCLC it was 99.9% (inactive) and 96.7% (inactive); with NCI-H460 lung (10 µM unless noted), 108% (inactive) and 104% (inactive); in the experiment with HOP-92 NSCLC (10 µM unless noted), 98.3% (inactive) and 73.8% (inactive). Also, the growth in the experiment on NCI-H522 lung (10 µM unless noted) was 109% (inactive) and 94.9% (inactive); with A549/ATCC NSCLC (10 µM unless noted) it was 104% (inactive) and 106% (inactive); in the experiment with 786-0 renal (10 µM unless noted), 98.8% (inactive) and 104% (inactive); in the experiment with COLO 205 colon (10 µM unless noted), 117% (inactive).

With `O=C(O)CCCCc1ccc([N+](=O)[O-])cc1`, the growth in the experiment with NCI-H23 lung (10 µM unless noted) is 99.6% (inactive) and 101% (inactive); with NCI-H226 lung (10 µM unless noted), 120% (inactive) and 108% (inactive); with NCI-H322M lung (10 µM unless noted) it was 112% (inactive) and 96.7% (inactive); with HOP-62 NSCLC, 103% (inactive); in the experiment with NCI-H460 lung (10 µM unless noted), 96.1% (inactive) and 120% (inactive); with HOP-92 NSCLC (10 µM unless noted) it was 77.5% (inactive) and 83.8% (inactive). Besides, the growth with NCI-H522 lung (10 µM unless noted) is 91.7% (inactive) and 103% (inactive); with A549/ATCC NSCLC (10 µM unless noted), 97.6% (inactive) and 102% (inactive); with 786-0 renal (10 µM unless noted), 102% (inactive) and 96.1% (inactive); in the experiment on COLO 205 colon (10 µM unless noted), 115% (inactive) and 113% (inactive).

On to `COc1ccccc1NC(=O)OCC#CCOC(=O)Nc1ccccc1OC`, for which the growth in the experiment on NCI-H23 lung (10 µM unless noted) is 101% (inactive) and 95.5% (inactive); in the experiment on NCI-H226 lung (10 µM unless noted), 97.8% (inactive) and 90.5% (inactive); with NCI-H322M lung (10 µM unless noted), 112% (inactive) and 98.4% (inactive); in the experiment with HOP-62 NSCLC it was 102% (inactive) and 91.8% (inactive); with NCI-H460 lung (10 µM unless noted) it was 110% (inactive) and 94.7% (inactive); in the experiment on HOP-92 NSCLC (10 µM unless noted) it was 83.1% (inactive). The growth with NCI-H522 lung (10 µM unless noted) is 80.2% (inactive) and 76.8% (inactive); in the experiment on A549/ATCC NSCLC (10 µM unless noted), 101% (inactive) and 87% (inactive); in the experiment on 786-0 renal (10 µM unless noted) it was 108% (inactive) and 88.2% (inactive); in the experiment on COLO 205 colon (10 µM unless noted) it was 107% (inactive) and 120% (inactive).

For the compound `O=C(Nc1ccc(Cl)cc1)c1cc2ccccc2cc1O`, the growth is 12.2% (inactive) and 4.22% (active) with NCI-H23 lung (10 µM unless noted); 54.4% (inactive) and 42.1% (inactive) with NCI-H226 lung (10 µM unless noted); 17.1% (inactive) and 19.6% (inactive) in the experiment on NCI-H322M lung (10 µM unless noted); 63.6% (inactive) and 5.51% (active) with HOP-62 NSCLC; 8.06% (active) and -15.7% (active) in the experiment on NCI-H460 lung (10 µM unless noted); -9.86% (active) with HOP-92 NSCLC (10 µM unless noted). For the same compound, the growth in the experiment with NCI-H522 lung (10 µM unless noted) was 26.1% (inactive) and -32.3% (active); with A549/ATCC NSCLC (10 µM unless noted), 68.2% (inactive) and 26.4% (inactive); in the experiment with 786-0 renal (10 µM unless noted), 67.1% (inactive) and -31.9% (active); in the experiment on COLO 205 colon (10 µM unless noted) it was 91.4% (inactive) and 70.4% (inactive).

For the compound `COc1cc2nc(N3CCN(C(=O)C4COc5ccccc5O4)CC3)nc(N)c2cc1OC` (stereo not drawn), the growth in the experiment on NCI-H23 lung (10 µM unless noted) was 90.1% (inactive) and 99% (inactive) and 101% (inactive); with NCI-H226 lung (10 µM unless noted) it was 96.2% (inactive) and 96.7% (inactive) and 99.9% (inactive); in the experiment on NCI-H322M lung (10 µM unless noted), 123% (inactive) and 75.6% (inactive) and 99.4% (inactive); in the experiment on HOP-62 NSCLC, 102% (inactive) and 96.4% (inactive) and 110% (inactive); in the experiment on NCI-H460 lung (10 µM unless noted) it was 101% (inactive) and 98.5% (inactive) and 117% (inactive); in the experiment with HOP-92 NSCLC (10 µM unless noted), 148% (inactive) and 106% (inactive) and 124% (inactive). Further, the growth is 82.6% (inactive) and 84.1% (inactive) in the experiment with NCI-H522 lung (10 µM unless noted); 102% (inactive) and 88.9% (inactive) in the experiment on A549/ATCC NSCLC (10 µM unless noted); 112% (inactive) and 93.5% (inactive) and 99% (inactive) in the experiment with 786-0 renal (10 µM unless noted); 93.6% (inactive) and 104% (inactive) in the experiment with COLO 205 colon (10 µM unless noted).

With `COc1c(/C(C)=N/N=c2sc(C(C)=O)nn2-c2ccc(Cl)cc2)c(Oc2ccccc2)c(OC)c2occc12`, the growth with NCI-H23 lung (10 µM unless noted) was 89.6% (inactive) and 98% (inactive); with NCI-H226 lung (10 µM unless noted) it was 98.9% (inactive) and 97.4% (inactive); with NCI-H322M lung (10 µM unless noted), 89.8% (inactive) and 100% (inactive); in the experiment on HOP-62 NSCLC it was 88.6% (inactive) and 98.3% (inactive); in the experiment with NCI-H460 lung (10 µM unless noted), 99.2% (inactive) and 103% (inactive); in the experiment on HOP-92 NSCLC (10 µM unless noted), 90.9% (inactive) and 93.5% (inactive). Further, the growth with NCI-H522 lung (10 µM unless noted) is 91.5% (inactive) and 79.8% (inactive); in the experiment with A549/ATCC NSCLC (10 µM unless noted), 108% (inactive) and 102% (inactive); with 786-0 renal (10 µM unless noted) it was 102% (inactive); in the experiment on COLO 205 colon (10 µM unless noted), 114% (inactive) and 111% (inactive).
